Assay outcomes: PubChem BioAssay, National Center for Advancing Translational Sciences (NCATS)
Hits are enriched below; roughly 2.4% of the tested compounds scored in any of these assays.
D2 ag-1 – HTS Assay for Allosteric Agonists of the Human D2 Dopamine Receptor: Primary Screen for Agonists; D(2) dopamine receptor (Homo sapiens), P14416; HEK293 T-REx D2 cells, calcium flux agonist mode; activation, % at 2 µM; actives 0.53% (n = 340,000); AID 485358, 2010;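 active = activation over 3 SD above normal in the single-dose calcium agonist read, cut at about 30% in these data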; also: 0% is about no effect
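Tetracycline-induced HEK293 Trex cells with D2 receptor force-coupled to calcium signaling, plated overnight at 30 C and loaded with no-wash calcium dye. Calcium flux read kinetically for 180 s after compound addition; responses flag agonists.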
D2 ag-2 – Beta-Arrestin HTS for Positive Allosteric Modulators of the Human D2 Dopamine Receptor: Agonists; D(2) dopamine receptor (Homo sapiens), P14416; DiscoveRx PathHunter D2 beta-arrestin, luminescence, 90 min; 100% = 57 uM dopamine signal; activation, % (test concentration not listed); actives 0.084% (n = 360,000); AID 624465, 2012; in the data active = activation above about 40%; inconclusive = between about 15% and that limit
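DiscoveRx PathHunter D2 beta-arrestin cells (2,100/well) attached overnight, then compound-stimulated 90 min at 37 C in HBSS/10 mM HEPES/0.1% Tween-20 buffer; beta-galactosidase complementation read by luminescence after 1 h at ambient temperature. Dopamine 57 uM final (EC100) as control.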
D2 PAM-1 – HTS Assay for Positive Allosteric Modulators of the Human D2 Dopamine Receptor: Primary Screen for Potentiators | actives 0.34% (n = 340,000) | AID 485347, 2010 | potentiation, % at 10 µM | D(2) dopamine receptor (Homo sapiens), P14416 | HEK293 T-REx D2, calcium flux, EC20 dopamine potentiation;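 active = potentiation over 3 SD above the plate norm, cut at about 30% in these data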; also: 0% is about no effect
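Cells plated with tetracycline inducer and held overnight at 30 C; calcium dye loaded 30–90 min at room temperature; baseline taken, compound added and read 180 s; EC20 dopamine then added and read 180 s.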
D2 PAM-2 – Beta-Arrestin HTS for Positive Allosteric Modulators of the Human D2 Dopamine Receptor: Potentiators | potentiation, % (test concentration not listed) | DiscoveRx D2 beta-arrestin cells, luminescence, 90 min; 100% = 57 uM dopamine signal | actives 0.23% (n = 360,000); in the data active = potentiation above about 50%; inconclusive = mostly about 30% to 49%
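D2 cells co-treated with compound plus 50 nM dopamine (EC20) for 90 min at 37 deg C to detect potentiation. Beta-arrestin recruitment was read as enzyme-fragment luminescence after 1 h at ambient temperature. Full response was set by 57 uM dopamine.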
D2 antagonist – HTS Assay for Allosteric Antagonists of the Human D2 Dopamine Receptor: Primary Screen for Antagonists | D(2) dopamine receptor (Homo sapiens), P14416 | actives 2% (n = 340,000) | inhibition, % at 10 µM | HEK293 TREx D2 cells, calcium flux, dopamine EC80; in the data active = inhibition above about 30%; inactive = below that, where a call was filed; also: 0% is about no effect
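Measurement of antagonist activity uses fluorescent calcium dye in inducible HEK293 T-REx D2 cells: 10 s baseline, compound addition with 180 s read, EC80 dopamine addition with a further 180 s read.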
D3 ag – qHTS of D3 Dopamine Receptor Agonist: D3 Dopamine Receptor B-arrestin Agonist Confirmatory Assay; shares compounds with D2 ag-1; DiscoveRx D3 beta-arrestin cells, luminescence, 90 min; Potency, µM (doses to about 76.9 µM), for the others: at the highest dose activation, actives largely listed as activators; actives 4% (n = 2,300);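 also: potency is read from the fitted curve at half-maximal effect; 100% = dopamine control response; nearly all actives have a fitted effect of over 70% in size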
Target sequence (P35462 whole entry, looked up): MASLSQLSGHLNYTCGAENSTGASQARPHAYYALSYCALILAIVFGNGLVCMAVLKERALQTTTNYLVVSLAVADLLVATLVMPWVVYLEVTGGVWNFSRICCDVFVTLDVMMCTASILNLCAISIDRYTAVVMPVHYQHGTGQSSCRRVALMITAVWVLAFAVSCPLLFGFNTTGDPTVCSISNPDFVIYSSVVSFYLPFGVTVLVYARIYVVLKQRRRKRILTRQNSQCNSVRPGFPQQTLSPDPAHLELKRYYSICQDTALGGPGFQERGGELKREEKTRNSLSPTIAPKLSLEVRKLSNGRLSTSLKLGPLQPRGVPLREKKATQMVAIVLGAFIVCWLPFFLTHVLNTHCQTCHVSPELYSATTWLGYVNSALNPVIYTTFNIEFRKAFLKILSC
D2 ag-3 – qHTS of D3 Dopamine Receptor Agonist: D2 Dopamine Receptor B-arrestin Agonist Counterscreen; shares compounds with D2 ag-1; DiscoveRx PathHunter D2 beta-arrestin, luminescence, 90 min; response scale: percent relative to full dopamine signal; Potency, µM (series often up to 76.9 µM), for inactives: at the top dose activation, hits mostly activators; actives 5.9% (n = 2,300); AID 720507, 2013; also: potency is read from the fitted curve at half-maximal effect; % of control where 0% means no effect; nearly all actives have a fitted effect of over 70% in size
* hit, by the source's call; ? = inconclusive; . = no result shown. Unless noted, calls follow the shape of the dose curve; as a rule, active = well fitted activation curve with a large enough effect; inconclusive = small, poorly fitted or top-dose-only effect; inactive = flat fitted curve, though single readings scatter.

SMILES	D2 ag-1	D2 ag-2	D2 PAM-1	D2 PAM-2	D2 antagonist	D3 ag	D2 ag-3
COc1cc(OC)cc(C(=O)Nc2ccc(S(=O)(=O)N3CCCCC3c3cccnc3)cc2)c1 (centres undefined)	-1	.	-2	.	.	.	.
CCS(=O)(=O)N1CC(=O)N(c2ccccc2C)C(C)(C(=O)NC2CCCCC2)C1 (centres undefined)	0	.	-7	.	.	.	.
COc1ccccc1NC(=O)c1sc2nc3n(c(=O)c2c1C)N=C(c1cccc(Br)c1)CS3	1	.	-9	.	.	.	.
COc1ccccc1/C=C1\SC(=S)N(Nc2nc(C)cc(C)n2)C1=O	0	-2	3	-15	-13	.	.
Cc1ccccc1NC(=O)c1ccccc1NC(=O)c1ccco1	0	-2	5	-19	-9	.	.
O=C1N/C(=N\S(=O)(=O)c2ccccc2)S/C1=C\c1cc([N+](=O)[O-])ccc1O	33*	-13	-4	-25	-19	.	.
CC(=O)c1cccc(OCC(O)CN2CCN(C(=O)c3ccco3)CC2)c1 (centres undefined)	.	?	.	2	.	18%	?
COc1cc(/C=N/NC(=O)CCN2CCCCC2)ccc1O	1	3	-5	-10	-4	.	.
Cc1nn(C(=O)COc2ccccc2Br)c(C)c1Sc1ccccc1	-2	.	-5	.	.	.	.
CCCS(=O)(=O)N1CCCC(C(=O)NCCCN2CCN(c3cccc(Cl)c3)CC2)C1 (centres undefined)	48*	7	-23	-29	51*	?	22%
CS(=O)(=O)CC[C@@H](C(=O)NCCc1ccccc1)N1Cc2ccccc2C1=O	1	.	5	.	.	.	.
COc1cc(OC)c(N(C)C(=O)C2CCCN(c3ncnc4c3nc3n4CCCCC3)C2)cc1Cl (centres undefined)	-1	.	3	.	.	.	.
CC1(C(=O)OCC(=O)NCc2ccc(Cl)cc2)CC1(Cl)Cl (centres undefined)	.	-5	.	-4	.	.	.
NC(=O)CSc1nccn1Cc1ccccc1	0	-1	1	-2	45*	-2%	-1%
CCCCC(=O)Nc1ccc(C(=O)OCc2cc(=O)n3ccsc3n2)cc1	10	.	-4	.	.	.	.
CC(=O)c1cccc(OCC(O)CNCCOc2ccc(C)cc2)c1 (centres undefined)	53*	12	-23	-7	42*	-2%	5%
Cc1ccc(NS(=O)(=O)c2ccc(-c3cc(C)no3)cc2)c(Br)c1	-1	.	-7	.	.	.	.
COc1ccc(S(N)(=O)=O)cc1C(=O)NCCCN1CCN(c2cccc(Cl)c2)CC1	56*	10	-19	-12	50*	13%	24%
Cc1nc2nc(NC(=O)c3ccc(C(C)(C)C)cc3)[nH]n2c(=O)c1C	1	.	-5	.	.	.	.
COc1cccc(CC(=O)OCC(=O)N(C)CC(=O)Nc2ccccc2Cl)c1	0	-5	-4	-11	6	-9%	0%
O=S(=O)(c1ccc(C(F)(F)F)cc1)N1CCN(CCc2ccccc2)CC1	0	-2	-3	-10	23	.	.
CSCCC(NC(=O)OC(C)(C)C)C(=O)Oc1ccc2c(=O)c(-c3ccc4c(c3)OCCO4)coc2c1 (centres undefined)	0	-5	10	-5	33*	.	.
Nc1ccn(CC(=O)NCCNc2ccc([N+](=O)[O-])cn2)c(=O)n1	0	-4	-11	-6	-1	-7%	-5%
CCCCN(CC)CCCNC(=O)CC1Oc2ccccc2NC1=O (centres undefined)	81*	53*	-18	?	87*	?	50µM*
CCN(CC)S(=O)(=O)c1ccc(C)c(NC(=O)CNCc2ccccc2OC)c1	82*	?	-32	1	96*	?	?
SMILES	D2 ag-1	D2 ag-2	D2 PAM-1	D2 PAM-2	D2 antagonist	D3 ag	D2 ag-3
CC(Sc1nnc(-c2cccnc2)n1N)C(=O)NCCC1=CCCCC1 (centres undefined)	47*	3	-2	-7	12	14%	23%
CCc1ccc(NCc2cc3cc4c(cc3n(CC(=O)Nc3ccccc3C)c2=O)OCCO4)cc1	1	.	7	.	.	.	.
CCN(C(=O)CSc1nc(-c2ccccc2)no1)c1cccc(C)c1	2	.	-7	.	.	.	.
COc1ccc(CC(C)N2CCN(c3ccccc3)CC2)cc1OC (centres undefined)	65*	?	-13	2	66*	5%	?
Nc1nc(Nc2ccccc2F)nc(N2CCCC2)c1[N+](=O)[O-]	0	-2	7	0	-7	.	.
c1cnc(N2CCN(Cc3ccc4c(c3)OCO4)CC2)cn1	80*	44*	-23	?	90*	?	?
Cc1cc(=O)[nH]c(N2CCN(Cc3ccccc3)CC2)n1	40*	6	-14	0	-16	-12%	9%
Cc1ccc(CCNC(=O)C2CC(=O)N(CCc3ccc(C)cc3)C2)cc1 (centres undefined)	0	.	11	.	.	.	.
Cc1nnc(NC(=O)C2CCN(S(=O)(=O)c3cc([N+](=O)[O-])ccc3Cl)CC2)o1	-1	?	-5	2	14	.	.
CC(C)Sc1oc(-c2ccco2)nc1S(=O)(=O)c1ccccc1	-3	-3	-3	-15	33*	.	.
OC(CN1CCCCC1)Cn1c2ccccc2c2cc(Br)ccc21 (centres undefined)	39*	7	-28	-10	80*	15%	-1%
COc1cccc(-c2cc(C(=O)N3CCOCC3)no2)c1	-2	1	-3	-4	-1	.	.
Cc1ccc(S(=O)(=O)N2CCN(CCOc3ccccc3)CC2)cc1	50*	8	-24	-16	16	26%	10%
O=C(c1cccs1)N1CCC(N2CCN(c3ccccc3)CC2)CC1	85*	?	-25	1	54*	7.1µM*	?
